Results reported in the supplement of paper PMC8975748.
Counter-ions that a name gives are not always drawn.

Each molecule was assayed on Saccharomyces cerevisiae BY4741 SeMeCo community (assay: z-score of subpopulation abundance vs DMSO median, subpopulation auxotrophic for H; higher = larger share of this subpopulation than in DMSO controls). Conditions: 10 µM; 24 h; SM minimal medium; subpopulation (auxotrophy): H.
Experimental: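 Fluorescent four-plasmid SeMeCo (self-establishing metabolically cooperating S. cerevisiae BY4741 community; plasmids pH-mRuby2, pL-mWasabi, pU-eCFP, pM-TagRFP657) was grown 24 h in minimal SM medium with each Selleck FDA-approved drug at 10 µM in 384-well plates. Cells were fixed and imaged by high-content confocal microscopy. For each auxotrophic subpopulation (and the prototroph), a z-score gives the deviation from the DMSO vehicle-control population median.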
In the case of Nc1nc2[nH]cc(CCc3ccc(C(=O)N[C@@H](CCC(=O)O)C(=O)O)cc3)c2c(=O)[nH]1 [Pemetrexed], the “z-score of subpopulation abundance” value is reported as 5.02.
In the case of O=C(CCCN1CCN(c2ccccn2)CC1)c1ccc(F)cc1 [Azaperone], the “z-score of subpopulation abundance” value is reported as -0.28.
In the case of Cc1cc(C)nc(NS(=O)(=O)c2ccc(N)cc2)n1 [Sulfamethazine Sodium Salt], the “z-score of subpopulation abundance” value is reported as 0.36.
In the case of CCN1CC(CCN2CCOCC2)C(c2ccccc2)(c2ccccc2)C1=O (stereo not given) [Doxapram HCl], the “z-score of subpopulation abundance” value is reported as -0.42.
For CCOc1cc(N)c([N+](=O)[O-])cc1C(=O)NC1CCN(CC2CC=CCC2)CC1 (stereo not given) [Cinitapride Hydrogen Tartrate], the “z-score of subpopulation abundance” value was -0.46.
With CC(=O)C1C(=O)C=C(C)OC1=O (stereo not given) [Sodium dehydroacetate] the “z-score of subpopulation abundance” value was -1.35.
CCC[C@@H]1C[C@@H](C(=O)N[C@@H]([C@H]2O[C@H](SC)[C@H](O)[C@@H](O)[C@H]2O)[C@@H](C)O)N(C)C1 [Lincomycin HCl] was tested, and the “z-score of subpopulation abundance” value was -0.53.
CC[C@@H]1/C=C(\C)C[C@H](C)C[C@H](OC)[C@H]2O[C@@](O)(C(=O)C(=O)N3CCCC[C@H]3C(=O)O[C@H](/C(C)=C/[C@@H]3CC[C@@H](O)[C@H](OC)C3)[C@H](C)[C@@H](O)CC1=O)[C@H](C)C[C@@H]2OC [Ascomycin (FK520)] was tested, and the “z-score of subpopulation abundance” value was 1.96.
For O=C1N=C(O)NC1(c1ccccc1)c1ccccc1 [Phenytoin Sodium], the “z-score of subpopulation abundance” value was -0.03.
With COc1cc(NS(=O)(=O)c2ccc(N)cc2)ncn1 [Sulfamonomethoxine] the “z-score of subpopulation abundance” value was -0.96.
With CN(C)c1ccc(O)c2c1C[C@H]1C[C@H]3[C@H](N(C)C)C(=O)C(C(N)=O)=C(O)[C@@]3(O)C(=O)C1=C2O [Minocycline HCl] the “z-score of subpopulation abundance” value was -0.15.
In the case of O=C1OC(CN2CCOCC2)CN1/N=C/c1ccc([N+](=O)[O-])o1 (stereo not given) [Furaltadone HCl], the “z-score of subpopulation abundance” value is reported as -0.56.
With NC(=N\CCCCCC/N=C(N)/N=C(\N)Nc1ccc(Cl)cc1)/N=C(\N)Nc1ccc(Cl)cc1 [Chlorhexidine diacetate] the “z-score of subpopulation abundance” value was 0.93.
CCCN[C@H]1CCc2nc(N)sc2C1 [Pramipexole] was tested, and the “z-score of subpopulation abundance” value was -0.21.
In the case of CC(C)NNC(=O)c1ccncc1 [Iproniazid], the “z-score of subpopulation abundance” value is reported as 0.01.
CC[N+](CC)(CC)CC [Tetraethylammonium bromide] was tested, and the “z-score of subpopulation abundance” value was -0.73.
With Cc1nc(=O)c2cc(CN(C)c3ccc(C(=O)N[C@@H](CCC(=O)O)C(=O)O)s3)ccc2[nH]1 [Raltitrexed] the “z-score of subpopulation abundance” value was -0.94.
For C[C@@H](NCCCc1cccc(C(F)(F)F)c1)c1cccc2ccccc12 [Cinacalcet HCl], the “z-score of subpopulation abundance” value was 0.26.
COCCCOc1ccnc(C[S+]([O-])c2nc3ccccc3[nH]2)c1C (stereo not given) [Rebeprazole sodium] was tested, and the “z-score of subpopulation abundance” value was -0.76.
In the case of Cc1cc(-c2ccc(/N=N/c3ccc4c(S(=O)(=O)O)cc(S(=O)(=O)O)c(N)c4c3O)c(C)c2)ccc1/N=N/c1ccc2c(S(=O)(=O)O)cc(S(=O)(=O)O)c(N)c2c1O [Evans Blue], the “z-score of subpopulation abundance” value is reported as 4.9.
CN[C@H](CC(C)C)C(=O)N[C@H]1C(=O)N[C@@H](CC(N)=O)C(=O)N[C@H]2C(=O)N[C@H]3C(=O)N[C@H](C(=O)N[C@H](C(=O)O)c4cc(O)cc(O)c4-c4cc3ccc4O)[C@H](O)c3ccc(c(Cl)c3)Oc3cc2cc(c3O[C@@H]2O[C@H](CO)[C@@H](O)[C@H](O)[C@H]2O[C@H]2C[C@](C)(N)[C@H](O)[C@H](C)O2)Oc2ccc(cc2Cl)[C@H]1O [Vancomycin HCl] was tested, and the “z-score of subpopulation abundance” value was -0.1.
In the case of O=c1n(CCCN2CCN(c3cccc(Cl)c3)CC2)nc2ccccn12 [Trazodone HCl], the “z-score of subpopulation abundance” value is reported as -0.86.
CCC(C)(C)C(=O)O[C@H]1C[C@@H](C)C=C2C=C[C@H](C)[C@H](CC[C@@H]3C[C@@H](O)CC(=O)O3)[C@H]21 [Simvastatin] was tested, and the “z-score of subpopulation abundance” value was 0.79.
In the case of CC(=O)N1CCN(c2ccc(OCC3COC(Cn4ccnc4)(c4ccc(Cl)cc4Cl)O3)cc2)CC1 (stereo not given) [Ketoconazole], the “z-score of subpopulation abundance” value is reported as 0.08.
For COc1ccc([C@@H]2Sc3ccccc3N(CCN(C)C)C(=O)[C@@H]2OC(C)=O)cc1 [Diltiazem HCl], the “z-score of subpopulation abundance” value was -0.4.
For C[C@@H](O)[C@H]1C(=O)N2C(C(=O)OCOC(=O)C(C)(C)C)=C(SC3CN(C4=NCCS4)C3)[C@H](C)[C@H]12 [Tebipenem Pivoxil], the “z-score of subpopulation abundance” value was -0.29.
For CCCCCNC(=N)N/N=C/c1c[nH]c2ccc(OC)cc12 [Tegaserod Maleate], the “z-score of subpopulation abundance” value was 0.7.
For CC1=C(C(=O)O)N2C(=O)[C@@H](NC(=O)[C@H](N)C3=CCC=CC3)[C@H]2SC1 [Cefradine], the “z-score of subpopulation abundance” value was -0.04.
C[C@](N)(Cc1ccc(O)c(O)c1)C(=O)O [Methyldopa] was tested, and the “z-score of subpopulation abundance” value was 0.34.
CN(C)CCc1c[nH]c2ccc(CS(=O)(=O)N3CCCC3)cc12 [Almotriptan Malate] was tested, and the “z-score of subpopulation abundance” value was -0.37.
In the case of COc1cccc2c1C(=O)c1c(O)c3c(c(O)c1C2=O)C[C@@](O)(C(=O)CO)C[C@@H]3O[C@H]1C[C@H](N)[C@@H](O)[C@H](C)O1 [Epirubicin HCl], the “z-score of subpopulation abundance” value is reported as 1.56.
With Cc1nc(Nc2ccc(F)cc2)nc(N2CCc3ccccc3C2C)c1C (stereo not given) [Revaprazan Hydrochloride] the “z-score of subpopulation abundance” value was 1.
With NC(=NCCCCCCN=C(N)N=C(N)Nc1ccc(Cl)cc1)N=C(N)Nc1ccc(Cl)cc1 [Chlorhexidine?2HCl] the “z-score of subpopulation abundance” value was 2.59.
For Fc1ccc([C@@H]2CCNC[C@H]2COc2ccc3c(c2)OCO3)cc1 [Paroxetine mesylate], the “z-score of subpopulation abundance” value was -0.34.
For N=C(N)NC(=O)c1nc(Cl)c(N)nc1N [Amiloride HCl], the “z-score of subpopulation abundance” value was 0.83.
In the case of CC(C)COCC(CN(Cc1ccccc1)c1ccccc1)N1CCCC1 (stereo not given) [Bepridil hydrochloride], the “z-score of subpopulation abundance” value is reported as 1.08.
O=C(O)c1ccccc1O [Salicylic acid] was tested, and the “z-score of subpopulation abundance” value was -0.17.
For C#CCN(C)Cc1ccccc1 [Pargyline hydrochloride], the “z-score of subpopulation abundance” value was -0.83.
Oc1ccc(Cl)c2cccnc12 [Cloxiquine] was tested, and the “z-score of subpopulation abundance” value was 13.1.
In the case of CC[C@@H](CO)NCCN[C@@H](CC)CO [Ethambutol 2HCl], the “z-score of subpopulation abundance” value is reported as -1.02.
